Whole data set: some 68,000 sequences, median “fluorescence intensity (a.u.)” near 9,100, cut for the highest 2% near 16,000. This is one part of a sample in which the highest values are shown more often than they occur.
target: OsWRKY34 (Oryza sativa, UniProt Q0JBA9 1-250); experiment: protein-binding microarray (RPBM); PBS, 2% BSA, 51.3 ng/ul salmon testes DNA, 50 uM zinc acetate, 200 nM TF, 25 C, 1 h; high values mean tight binding; settings: protein: recombinant; tags: N-terminal polyhistidine and DsRed monomer fusion (pET32a); label: CyDye5-dUTP incorporated in the synthesized complementary strand; 3' TTTTT single-stranded linker to array surface; dsDNA, one strand shown
Summary of the method: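 Per-feature fluorescence intensity (arbitrary units), read on an Axon 4000B scanner, is the binding signal. Transcription factors carrying an N-terminal polyhistidine tag and DsRed fusion were expressed in E. coli BL21-CodonPlus and purified on Ni–NTA. A custom Agilent array, made double-stranded by primer extension with Cy5-dUTP and blocked with 2% BSA, was incubated with 200 nM protein in PBS, 2% BSA, salmon testes DNA and 50 µM zinc acetate at 25 °C for 1 h and then washed.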

OsWRKY34, sequence (Q0JBA9 entry or part of it): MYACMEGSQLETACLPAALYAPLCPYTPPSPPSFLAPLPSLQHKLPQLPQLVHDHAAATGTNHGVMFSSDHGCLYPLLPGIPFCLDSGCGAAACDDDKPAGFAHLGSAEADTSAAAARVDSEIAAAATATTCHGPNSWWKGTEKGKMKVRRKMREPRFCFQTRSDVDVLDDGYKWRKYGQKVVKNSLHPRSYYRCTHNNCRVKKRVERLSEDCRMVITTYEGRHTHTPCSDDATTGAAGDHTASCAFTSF

Going from “CGTGTCGCACCACATCCAGCGTCCCACGGCCTACCACCGCCGGAGTCACCTAGTGCAG” to “ATATGGCATCTCGGTTTCGTCTTAACAGGGTATTGCACTACGGAGTCACCTAGTGCAG”, the binding signal rises from 8700 fluorescence intensity (a.u.) to 9900 fluorescence intensity (a.u.).

Going from “ACTCCCTTGCTTTTTCTCGCTATCAATCACAATAATCCAACGGAGTCACCTAGTGCAG” to “CGTGTGGTTGATTGTGTGTGCGAGCCGAATGCTGCCTACTCGGAGTCACCTAGTGCAG”, the binding signal falls from 9590 fluorescence intensity (a.u.) to 9260 fluorescence intensity (a.u.).

Going from “TTACCATGGTGCATTTACGGCTGTGATCGCTTTGTTGTACCGGAGTCACCTAGTGCAG” to “TCTCGGCTCGCAATGCTTTTTGGAGTTTTGTTTCTCTCCCCGGAGTCACCTAGTGCAG”, the binding signal rises from 9370 fluorescence intensity (a.u.) to 10200 fluorescence intensity (a.u.).

First: TCATTGCACCTCTCATTTAACAAGGGATATAATAGTTCTTCGGAGTCACCTAGTGCAG
Second: TGGCATCATCGACCATACACTTTTGTCAATCCGTTCAGCTCGGAGTCACCTAGTGCAG
The binding signal of the first is lower: 8360 fluorescence intensity (a.u.) for the first, 8910 fluorescence intensity (a.u.) for the second.

Going from “GCTTCAAACTCGAGCTTCTACCAGTACCAGCTACCAGGTGCGGAGTCACCTAGTGCAG” to “AAAAAGTCAACGGCGTCAAACATATTGAAACGGAGGGAGTCGGAGTCACCTAGTGCAG”, the binding signal rises from 8190 fluorescence intensity (a.u.) to 8240 fluorescence intensity (a.u.).

Compared with “CAAACGTTGGAAAAAAGTCAACGGCGTCATATATTTTAATCGGAGTCACCTAGTGCAG”, “TAGTCAAACGTTGAAAAAAAAAGTCAACGGCGTCACACATCGGAGTCACCTAGTGCAG” is higher in binding signal: 15800 fluorescence intensity (a.u.) for the first, 20900 fluorescence intensity (a.u.) for the second.

Going from “AAAATTCCTAAAACTACTTGCTACTATTCTCTCTCCAACTCGGAGTCACCTAGTGCAG” to “TCCTCGCGTTCTTTTTCTCCACCGAGACCACCGGCGCTCTCGGAGTCACCTAGTGCAG”, the binding signal rises from 8240 fluorescence intensity (a.u.) to 9050 fluorescence intensity (a.u.).

Going from “TTGGTGGCCTTTTCTCCCTTTTTTGCATGTGCTTTGCTCTCGGAGTCACCTAGTGCAG” to “GATACCGTTGACTTTTTAGCACATATTTGACCGTTCGTCTCGGAGTCACCTAGTGCAG”, the binding signal rises from 14100 fluorescence intensity (a.u.) to 39400 fluorescence intensity (a.u.).

First: TGATACCGTTGACTTTTCACATAACTTGGTCGTTCGTTTTCGGAGTCACCTAGTGCAG
Second: GGATTTTAAGTTTTTACTTGCACTGTTTGACCATTCGTCTCGGAGTCACCTAGTGCAG
The binding signal of the first is higher: 34100 fluorescence intensity (a.u.) for the first, 9200 fluorescence intensity (a.u.) for the second.

Going from “GACGCCGTTGACTTTTTATCACATATTTGACCGTTCGTCTCGGAGTCACCTAGTGCAG” to “GATTTTGACTTTTTACTTGCACTGTTTGACCATTCATATTCGGAGTCACCTAGTGCAG”, the binding signal falls from 20400 fluorescence intensity (a.u.) to 16300 fluorescence intensity (a.u.).

Going from “CACATATCGTTTAAATTTTCGACTTGACCGTTTTTCAATTCGGAGTCACCTAGTGCAG” to “AGCACATATTTGACCGTTCGTCTTATTCAAAAACTTTTATCGGAGTCACCTAGTGCAG”, the binding signal falls from 9550 fluorescence intensity (a.u.) to 8540 fluorescence intensity (a.u.).

Compared with “ACGCCGTTGATTTTTTTAAACATATTTGACCGTTCGTCTTCGGAGTCACCTAGTGCAG”, “GGATTTTGACTTTTTACTTGCACTGTTTGACTATTCGTCTCGGAGTCACCTAGTGCAG” is higher in binding signal: 11400 fluorescence intensity (a.u.) for the first, 18600 fluorescence intensity (a.u.) for the second.

Compared with “TACCCCTCCGTTTCATATGATAAGTTGTTTGACTTTTTTTCGGAGTCACCTAGTGCAG”, “ACTTCACCGGTTTCCGGCGTCCGGCGCGGCGCCTGCAGAACGGAGTCACCTAGTGCAG” is lower in binding signal: 14300 fluorescence intensity (a.u.) for the first, 9530 fluorescence intensity (a.u.) for the second.

Compared with “TAACACCCAACACTTACACTCTGGCATTTTGGAGGTCTTGCGGAGTCACCTAGTGCAG”, “AGCACCTACGGCGGCGTCTTCTCCTACTGCCTACCGCCGACGGAGTCACCTAGTGCAG” is higher in binding signal: 8990 fluorescence intensity (a.u.) for the first, 9000 fluorescence intensity (a.u.) for the second.

First: ATGACGTCCAAAGCTTCACCTTTTTTTTTATATATAAACCCGGAGTCACCTAGTGCAG
Second: GGGTAGGAGGAGGTAATTGAGAGGTAATTCCTCCTTTAATCGGAGTCACCTAGTGCAG
The binding signal of the first is lower: 8260 fluorescence intensity (a.u.) for the first, 9220 fluorescence intensity (a.u.) for the second.

First: TTTTGACGACCCTAGCAATATTGCTATACACTCTTCATTCCGGAGTCACCTAGTGCAG
Second: AAGAAATCTTCCCTGTCCTACCTTTTCTTCTCACTGTATGCGGAGTCACCTAGTGCAG
The binding signal of the first is higher: 10700 fluorescence intensity (a.u.) for the first, 8860 fluorescence intensity (a.u.) for the second.

Going from “ACAGGAGAGTGATTACTTTTGCATTATTAATTGATGTTGTCGGAGTCACCTAGTGCAG” to “TTTGACATCATTGACTTTTTAGCACATATTTGACCGTTCGCGGAGTCACCTAGTGCAG”, the binding signal rises from 8400 fluorescence intensity (a.u.) to 14400 fluorescence intensity (a.u.).

Compared with “GACACCGTTAACTTTTTAGCATATGTTTGACCGTTCGTCTCGGAGTCACCTAGTGCAG”, “CACCGTTGACTTTTTAGCACATATTTGACCGTTTGTCTTTCGGAGTCACCTAGTGCAG” is higher in binding signal: 10600 fluorescence intensity (a.u.) for the first, 39100 fluorescence intensity (a.u.) for the second.

Compared with “GACACTGTTGACTTTTTAGCACATATTTGACCGTTCGTCTCGGAGTCACCTAGTGCAG”, “TTAGCACATGTTTGACCGTTCGTCTTATTCAAAAACTTTTCGGAGTCACCTAGTGCAG” is lower in binding signal: 21300 fluorescence intensity (a.u.) for the first, 12600 fluorescence intensity (a.u.) for the second.

Going from “CCCACACTTCTCCCGTTCTCCTGGAGGAAGACGACACCCACGGAGTCACCTAGTGCAG” to “CATCTTCGTCCTTTAAATTTGTTTTATTTTAAATCCTCTACGGAGTCACCTAGTGCAG”, the binding signal rises from 8150 fluorescence intensity (a.u.) to 8400 fluorescence intensity (a.u.).

Compared with “TCATTTGTCATCCATAAGTTTATATTTTGTACTTTTAGTTCGGAGTCACCTAGTGCAG”, “AGAGACTGGTGATGGACTTTACTCTTTTCTTCTCCAACACCGGAGTCACCTAGTGCAG” is lower in binding signal: 8550 fluorescence intensity (a.u.) for the first, 8330 fluorescence intensity (a.u.) for the second.

— article PMC7819943, “Rice protein-binding microarrays: a tool to detect cis-acting elements near promoter regions in rice”
